Screening results as filed in PubChem.
TRHR ag – TRH receptor (human) agonism; P34981; TRHR cells, calcium flux fluo-8, FDSS agonist mode; activation, % at 2 µM; actives 0.18% (n = 360,000); AID 493084; also: 0% is about no effect
Target sequence (P34981 whole entry, looked up): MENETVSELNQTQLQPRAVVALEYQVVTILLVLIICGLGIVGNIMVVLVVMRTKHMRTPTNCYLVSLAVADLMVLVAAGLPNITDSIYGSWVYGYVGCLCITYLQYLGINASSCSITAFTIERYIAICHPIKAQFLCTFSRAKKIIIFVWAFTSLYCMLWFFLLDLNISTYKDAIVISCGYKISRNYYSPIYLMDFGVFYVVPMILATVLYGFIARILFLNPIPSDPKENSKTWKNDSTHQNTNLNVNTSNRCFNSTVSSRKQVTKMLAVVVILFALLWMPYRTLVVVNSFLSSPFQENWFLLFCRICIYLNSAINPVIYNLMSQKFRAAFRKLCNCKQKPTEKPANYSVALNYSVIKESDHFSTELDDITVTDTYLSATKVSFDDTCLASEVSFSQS
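Fluo-8-loaded TRHR cells; 10 s baseline, compound added, kinetic Ca2+ fluorescence read 1/s, agonist mode.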
TRHR enhancer – allosteric enhancers of human TRH receptor; P34981; TRHR cells, fluo-8 calcium fluorescence, EC20 TRH enhancement; enhancement, % at 2 µM; actives 0.66% (n = 360,000); in the data active = enhancement above about 30%; also: 0% is about no effect
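TRHR-expressing cells loaded with fluo-8 calcium dye were read kinetically (ex 480/em 530) during compound addition, then stimulated with an EC20 of TRH (10 nM final). Enhancement of the Gq-mediated intracellular calcium response was scored.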
D1 antag – antagonists of human D1 dopamine receptor; P21728; HEK293 TREx D1 cells, calcium flux, dopamine EC80; hits give low values; activity change, negative = inhibition, % at 10 µM; actives 3.2% (n = 360,000); AID 504652; in the data active = activity change below about -30%; also: % is scaled to controls: 0 for no effect and ±100 for the full control effect
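After overnight tetracycline induction at 30 C, force-coupled D1 HEK293 cells took up a no-wash calcium dye at room temperature. Compounds were added and monitored 180 s, and the response to EC80 dopamine was then recorded.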
D1 PAM – human D1 dopamine receptor positive modulation; P21728; HEK293 TREx D1 cells, calcium flux, dopamine EC20 potentiation; potentiation, % at 10 µM; actives 0.036% (n = 360,000); in the data active = potentiation above about 30%; also: 0% is about no effect
D1 ag – agonists of human D1 dopamine receptor; HEK293 T-REx D1 cells, calcium flux, agonist mode; activation, % at 2 µM; actives 1% (n = 360,000); AID 504660; also: 0% is about no effect
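Tetracycline-induced HEK293 TREx D1 cells, force-coupled to calcium signalling, were dye-loaded with a no-wash calcium kit. Compound was pin-added after a 10 s baseline. Fluorescence was read kinetically at 1 cycle/s for 180 s, with calcium rises flagged as agonism.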
The depositor's hits bear a star; ! = not confirmed by another sample. In the library only some 4.7% were active in any assay of this set; here they are far more common. Rule as the data show it, unless noted: active = activation above about 30%; inactive = the rest.

SMILES	TRHR ag	TRHR enhancer	D1 antag	D1 PAM	D1 ag
CCOc1ccc(C(C)=O)cc1COC(=O)c1ccc2c(c1)NC(=O)CS2	-0.1	-6.1	-2.1	-0.7	3.2
Cc1ccc(S(=O)(=O)N(C)c2ccc(OCC(=O)OCc3c(C)noc3C)cc2)cc1	0.1	-1.1	-47.4*	-0.9	24.0
COc1cc(/C=C2\SC(=S)N(NC(=O)c3ccccc3O)C2=O)ccc1O	-0.6	9.6	-1.3	-4.8	90.1*
CCN(CC)CCNC(=O)c1ccc(-c2nc(CN3CCc4ccccc43)c(C)o2)cc1	0.5	-3.9	2.3	-1.7	16.7
O=C(Nc1ccc(Cl)cn1)c1ccc2[nH]c(=O)c(=O)[nH]c2c1	0.1	-0.4	-30.1*	-2.4	1.4
Cc1cccc(N2CCN(S(=O)(=O)c3ccc(S(=O)(=O)N4CCCC4)cc3)CC2)c1C	-0.2	-6.2	-1.6	1.7	2.8
COCCN(C(=S)Nc1ccccc1C)C(C)c1cccnc1 (stereo not given)	-1.6	15.1	-4.8	0.0	2.3
COC(=O)c1sc(=S)n(-c2cccc(Cl)c2)c1N	0.2	-0.7	-33.6*	-2.8	-0.5
O=C(NCC(c1cccnc1)N1CCN(c2ccccc2F)CC1)c1ccccc1 (stereo not given)	-0.2	-13.5	-31.8*	-7.2	0.7
O=C(NCc1ccccc1)NC1CC2CCC(C1)N2Cc1ccco1 (stereo not given)	1.2	-0.8	-5.5	-4.6	5.6
COc1ccc(OCCCN2CCc3ccccc3C2)cc1	-0.3	0.4	-8.0	-10.1	1.9
N#Cc1nc(Nc2ccc(Br)cc2)nc(NC2CCCC2)n1	-1.6	1.7	-28.6	-3.6	6.6
CN(C(=O)CN1C(=O)NC2(CCc3ccccc32)C1=O)C1CCS(=O)(=O)C1 (stereo not given)	-0.7	-2.2	-30.6*	-0.1	-1.6
Cc1ccc(NC(=S)N2CCC(N(C)CC3CCCO3)CC2)cc1 (stereo not given)	-0.6	-2.9	-40.2*	-3.5	-1.5
Cc1ccc(NC(=O)c2cc(-c3cccs3)nc3ccccc23)nc1	-0.5	-1.8	-48.2*	-10.9	1.1
FC(F)(F)c1cc(-c2ccco2)nc(NCc2ccccc2)n1	1.1	-4.5	32.7	-5.0	7.6
COc1ccc(S(=O)(=O)N(C)c2ccc(C(=O)Nc3cccnc3)cc2)cc1OC	-0.6	-3.5	-7.4	-5.3	0.4
Cc1ccc(C(=O)N/N=C/c2c(O)ccc3ccccc23)cn1	28.8	2.2	3.0	-2.1	29.9
CCCCN1C(=O)C(O)(CC(=O)c2ccc(C(C)(C)C)cc2)c2ccccc21 (stereo not given)	-1.5	1.8	-48.9*	-5.3	27.7
O=C(NCc1ccccc1)C1CCCN(S(=O)(=O)c2ccc(Br)cc2)C1 (stereo not given)	0.0	-1.2	-22.5	-5.7	6.3
N#C/C(=C\c1ccc(OCC(N)=O)cc1)C(=O)NC1CC1	0.6	-0.9	-36.2*	-17.3	-0.9
O=C1CN(C(=O)COC(=O)CCSc2ccccc2Cl)c2ccccc2N1	-1.5	33.2*	11.9	-1.1	8.5
COc1ccc(C(=O)c2c(C)c3ccccc3n2CC(O)CNC(C)C)cc1 (stereo not given)	2.6	12.8	-20.5	0.1	59.7*
CC1=CC(C)(C)N(C(=O)CN2C(=O)CCC2=O)c2ccccc21	0.5	-5.0	-37.7*	-1.4	1.5
CCOc1ccc2[nH]c(=O)c(CN(Cc3cccs3)Cc3nnnn3C(C)(C)C)cc2c1	-0.7	-4.2	-30.1*	-0.1	1.1
SMILES	TRHR ag	TRHR enhancer	D1 antag	D1 PAM	D1 ag
Cc1cc(NC(=O)Nc2ccc(C)c(C)c2)no1	0.1	1.9	-4.7	-6.0	3.8
COc1ccccc1C(=O)Nc1cc2c(cc1N1CCCCC1)n(C)c(=O)n2C	-0.6	-7.0	-9.3	-1.6	2.1
O=C(CSc1nc2c([nH]c3ccccc32)c(=O)n1-c1cccc(C(F)(F)F)c1)N1CCCC1	0.3	-1.9	-8.4	-4.4	0.2
Cc1cccc(-n2c(CNC(=O)Cc3ccccc3)n[nH]c2=S)c1	0.4	3.4	1.4	7.5	1.2
O=C(N/N=C/c1cc2c3c(c1O)CCCN3CCC2)c1ccccc1O	6.4	19.2	-13.4	-5.8	30.9*
Cc1cccc(C(=O)NC2=NCCS2)c1	0.5	-4.7	-1.2	0.1	2.5
CCN(CC)c1ccc2cc(C(C)=O)c(=O)oc2c1	66.5*	-1.9	7.4	-0.5	145.9*
CN(C)CCCN(C(=O)CCc1ccccc1)c1nc2ccc(Cl)cc2s1	6.6	4.4	-8.3	-8.5	31.4*
CC(NC(=O)CN1C(=O)NC2(CCc3ccccc32)C1=O)c1ccc2c(c1)OCCO2 (stereo not given)	-0.5	0.4	-42.5*	-2.8	-0.7
CN(C)CCCN(C(=O)COc1ccccc1)c1nc2cc3c(cc2s1)OCO3	2.4	2.8	-29.1	-1.5	36.1*
CCOC(=O)N1CCN(S(=O)(=O)N2CCCC(C(=O)NCCc3ccc(Cl)cc3)C2)CC1 (stereo not given)	0.3	-2.2	-40.8*	-2.9	4.6
Cc1ccc(/C=C/c2onc(C)c2S(=O)(=O)N2CCC(C(=O)N3CC(C)Oc4ccccc43)CC2)cc1 (stereo not given)	0.2	-1.8	-21.7	-5.3	8.7
Cc1ccc(-c2ccc(S(=O)(=O)NCC3CCCO3)cc2)cc1 (stereo not given)	-0.6	-2.0	-31.6*	-6.0	8.4
FC(F)(F)c1cc(Cl)c2nnc(-c3ccccn3)n2c1	-0.6	2.4	-8.3	2.2	1.5
COC(=O)CCSc1nc2sc3c(c2c(=O)n1Cc1ccccc1)CCC(C(C)(C)C)C3 (stereo not given)	0.0	-1.6	-7.2	0.9	-1.6
Cc1ccc(N(CC(=O)NCCSCc2ccco2)S(=O)(=O)c2ccc(C)cc2)cc1	0.6	-6.7	-37.9*	-2.4	14.4
CN(C)c1ccc(CNC(=O)c2cc(S(=O)(=O)N3CCCC3)cn2C)cc1	-0.3	2.2	-11.7	-5.7	8.2
COc1cccc(CNC(=O)c2cc(C)nc3c2c(C)nn3-c2cccc(F)c2)c1	-1.6	-7.0	-8.5	-2.0	32.6*
CCN(CC)c1ccc(/C=C(\C#N)c2ccccn2)cc1	3.4	0.4	-86.6*	-2.0	35.4*
CCN(Cc1ccccc1)C(=O)Cn1cc(S(=O)(=O)Cc2cccc(Cl)c2)c2ccccc21	0.9	-6.3	-13.8	-0.7	3.5
COc1cccc(CN2CC(C(=O)NCc3ccc(C)o3)CCC2=O)c1 (stereo not given)	0.7	28.4	0.5	-4.5	0.0
COc1ccc(NC(=O)CSc2nc(-c3ccc(F)cc3)[nH]c2-c2ccc(C)cc2)cc1OC	1.0	-5.0	-18.4	-1.1	3.4
COc1ccc(OC)c(NC(=O)N2CCN(Cc3nc4ccc(C)cc4o3)CC2)c1	-0.8	-3.4	-2.9	-0.4	-1.9
Cc1cc(C)c(S(=O)(=O)N/N=C/c2ccc3c(c2)OCO3)c(C)c1	0.7	-0.3	-71.7*	-3.5	1.7
